Measurements published in PubChem BioAssay AID893 (National Center for Advancing Translational Sciences (NCATS), 2007).
Out of some 75,000 compounds screened, about 5,700 (7.6%) were called active. Inconclusive results (about 7%) are left out. Shown is part of a subset that was picked to be rich in actives. A number with no mark means an inactive call. Calls follow the shape of the dose curve; as a rule, active = well fitted inhibition curve with a large enough effect; inconclusive = small, poorly fitted or top-dose-only effect; inactive = no such curve, though single readings can be large or run the other way.

molecular target: 3-hydroxyacyl-CoA dehydrogenase type-2 (Homo sapiens) (UniProt Q99714); assay: qHTS Assay for Inhibitors of HSD17B4, hydroxysteroid (17-beta) dehydrogenase 4; settings: recombinant HSD17B10, NADH fluorescence kinetic; series mostly up to 57.1 µM; activity change, negative = inhibition: at the top concentration;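 also: the protocol describes HADH2 (HSD17B10) and not the HSD17B4 of the title; nearly all actives have a fitted effect of over 70% in size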
In short: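 20 nM HADH2, pH 9.0 Tris/Tween; cpd preinc 15 min RT; start w/ 1 mM NAD+ + 90 uM b-hydroxybutyryl-CoA; kinetic fluor ex360/em450 q30s x 4 min; delta last-first.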
% is scaled to controls: 0 for no effect and ±100 for the full control effect; potency is read from the fitted curve at half-maximal effect.

Row | Structure (SMILES) | activity change, negative = inhibition | Potency
1 | C[N+](C)(C)CCCCCNCC12CC3CC(CC(C3)C1)C2 | 3.87% | 
2 | Cn1c(SCC(=O)N2CCOCC2)nnc1-c1ccc(NC(=O)c2ccccc2F)cc1 | -3.2% | 
3 | CC1(C)OC2CC3C4CCC5=CC(=O)CCC5(C)C4(F)C(O)CC3(C)[C@]2(C(=O)CCl)O1 (stereo not given in full) | -11.4% | 
4 | CN(C)CCCCNC(=O)c1ccc(Cc2nc3ccccc3[nH]2)cc1 | 5.28% | 
5 | COC(=O)CC1C(C)(C)C(OC(C)=O)C2CC3=C4CC(=O)OC(c5ccoc5)[C@]4(C)CCC3[C@@]1(C)C2=O (stereo not given in full) | -4.16% | 
6 | COC(=O)[C@@H]1C[C@@]2(O)[C@@H](O)[C@@H](O)[C@@H](O)C[C@H]2N1Cc1ccc(C)s1 | 15% | 
7 | Cc1ccc(C(=O)NCCNS(=O)(=O)c2ccccc2)cc1 | 7.56% | 
8 | O=C(c1cccc(C(=O)N2CCN(c3ccc(F)cc3)CC2)c1)N1CCN(c2ccc(F)cc2)CC1 | 3.89% | 
9 | COc1ccc2c(=O)cc(-c3ccccc3)oc2c1O | -0.613% | 
10 | CN1CCN(S(=O)(=O)c2ccc(NC(=O)C3CCCO3)cc2)CC1 (stereo not given) | 10.7% | 
11 | COC(CCN(C)C)(c1ccccc1)c1ccccc1 | 12.6% | 
12 | CCCCN(C)C(=O)C1CCN(Cc2ccccn2)CC1 | 5.92% | 
13 | O=C(C1CCCO1)N1CCC(c2nc3ccccc3[nH]2)CC1 (stereo not given) | -27% | 
14 | COc1cc(NC(=O)N2CCOCC2)cc(OC)c1 | 5.87% | 
15 | CCC/C(O)=C1\C(=O)CC(C)(C)CC1=Nc1ccccc1OC | 1.69% | 
16 | CC1CCN(c2oc(-c3ccccc3F)nc2C#N)CC1 |  | 31.6 µM (active)
17 | COc1cc(OC)c2c(c1Cl)OC1(C2=O)C(O)=CC(=O)CC1C (stereo not given) | 3.09% | 
18 | CCSc1nc(C)nc2c1oc1ccccc12 | -23.1% | 
19 | Cc1nc(NC(=O)C23CCC(C)(C(=O)O2)C3(C)C)sc1C (stereo not given) | 5.08% | 
20 | COC(=O)c1cn(-c2ccccc2)nc1-c1cccnc1 | 12.2% | 
21 | CCOC(=O)[C@]1(C(/C=C/c2ccco2)NC(=O)OC)CCCC1=O (stereo not given in full) | -2.18% [at 11.4 µM] | 
22 | CCOC(=O)c1nnn(-c2nonc2OC)c1-c1ccccc1 | -0.321% | 
23 | Cc1cc(=O)[nH]c(SCc2cc(Cl)ccc2OC(F)F)n1 | -11.7% | 
24 | Cc1cccc(N2CCN(S(=O)(=O)c3ccc4c(c3)c(=O)n(C)c(=O)n4C)CC2C)c1 (stereo not given) | 1.18% | 
25 | Cc1ccc(C(CC(=O)O)Nc2nc(N3CCCCC3)nc(N3CCCCC3)n2)cc1 (stereo not given) | -1.92% | 

Row | Structure (SMILES) | activity change, negative = inhibition | Potency
26 | CCOC(=O)c1cc2n(c1C)-c1ccccc1C2=O | 3.78% | 
27 | Cc1c(C)c2cc3c4c(oc3c(C)c2oc1=O)CCCC4 | -7.6% | 
28 | O=c1c(-c2ccc(F)c(F)c2)nc2cncnc2n1-c1ccccc1 | -28% | 
29 | N#Cc1c(NC(=O)CSc2nc3ccccc3c(=O)n2Cc2ccco2)sc2c1CCCC2 | -28.8% | 
30 | CCC(=O)N(Cc1cc2cc(OC)ccc2[nH]c1=O)c1ccccc1C |  | 25.1 µM (active)
31 | COc1ccc(C(=O)N2CCC3(CC2)CCN(c2ccccn2)CC3)cc1 |  | 25.1 µM (active)
32 | Cn1c(CN2CCOCC2)nc2cc(NC(=O)c3ccc(Cl)cc3)ccc21 | -7.15% | 
33 | c1ccc(-n2ncc(-c3nn[nH]n3)n2)cc1 |  | 31.6 µM (active)
34 | O=C(O)c1cccc(S(=O)(=O)NCCO)c1 | 10% [at 11.4 µM] | 
35 | COc1ccc(C2CC(c3ccccc3)Nc3ncnn32)cc1 (stereo not given) | 1.31% | 
36 | COc1cc2[nH]c(=S)n(Cc3ccc(C)o3)c(=O)c2cc1OC | -14% | 
37 | O=S(=O)(N1CCOCC1)N1CCN(c2ccccc2F)CC1 | 0.766% | 
38 | CCCn1c(C(O)c2cc(OC)ccc2OC)nc2ccccc21 (stereo not given) | -0.382% | 
39 | O=C(NCc1ccccn1)c1cc2ccccc2oc1=O |  | 31.6 µM (active)
40 | O=C(Nc1ccc(-c2nnc(-c3ccccc3)o2)cc1)C1CCCO1 (stereo not given) |  | 20 µM (active)
41 | COc1cc(-c2nc(S(=O)(=O)c3ccc(Cl)cc3)c(N(C)C)o2)cc(OC)c1OC | -6.36% | 
42 | COCC(=O)N1CCC2(CCCN(c3ccccc3)C2)CC1 | 0.0239% | 
43 | CCOc1ccccc1N(CC(=O)Nc1ccccc1C(=O)OC)S(C)(=O)=O | -13.6% | 
44 | O=C(O)C(O)[C@@](O)(Cc1ccc(O)cc1)C(=O)O (stereo not given in full) | -0.363% | 
45 | CCCn1nnc2sc3c(c2c1=O)CCC(C)C3 (stereo not given) | -2.75% | 
46 | Cc1cccn2c(=O)c3cc(C(=O)NCc4ccccn4)n(C)c3nc12 |  | 3.16 µM (active)
47 | CO[C@H]1COC(=O)[C@@H](C)NC(=O)C/C=C\[C@@H](C)[C@H](OC)COC(=O)C/C=C\[C@@H]1C | -0.943% [at 11.4 µM] | 
48 | Fc1ccc2[nH]c3c(N4CCSCC4)ncnc3c2c1 |  | 25.1 µM (active)
49 | Cc1c(S(=O)(=O)O)oc2c1C(=O)C(=O)c1c-2ccc2c1CCCC2(C)C |  | 10 µM (active)
50 | O=C(COc1ccc(S(=O)(=O)NCCc2ccccc2)cc1)N1CCCC1 | -0.347% | 
